# PubChem BioAssay AID725 (NMMLSC, 2007)
# In all, about 1,300 compounds went through this assay and fewer than 10 were called active. How the calls were made is not given here. The list is a sample of the results.
# Molecular target: N-formyl peptide receptor 2 (Homo sapiens) (UniProt P25090)
# Assay: FPRL1 fluorescent ligand binding inhibitors, primary screen, selectivity assay for FPR ligand SAR project, cell-based, flow cytometry, HTS counterscreen (AID 725)
# Conditions: FPRL1-expressing cells, stronger effect = higher value, concentration not given here
# Sequence of N-formyl peptide receptor 2 (Homo sapiens) (P25090 whole entry, looked up): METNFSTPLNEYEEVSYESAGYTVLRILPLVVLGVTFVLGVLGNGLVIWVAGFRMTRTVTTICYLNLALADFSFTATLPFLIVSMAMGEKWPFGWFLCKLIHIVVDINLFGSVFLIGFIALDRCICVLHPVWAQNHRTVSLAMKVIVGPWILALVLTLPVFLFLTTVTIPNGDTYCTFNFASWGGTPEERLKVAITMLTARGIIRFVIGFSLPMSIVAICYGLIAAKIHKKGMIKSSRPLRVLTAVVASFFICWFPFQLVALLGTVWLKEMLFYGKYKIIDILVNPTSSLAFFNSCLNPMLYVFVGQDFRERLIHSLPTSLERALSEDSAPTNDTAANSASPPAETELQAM
row,Structure (SMILES),inhibition
1,O=C1c2cccc3cccc(c23)N1S(=O)(=O)c1ccccc1,-5% (inactive)
2,COc1ccc(C2SCC(=O)N2c2ccccc2)cc1 (configuration not stated),0% (inactive)
3,CCOC(=O)c1c(NC(=O)c2cccc(Cl)c2)sc2c1CCCC2,3.1% (inactive)
4,Cc1ccc(/C(O)=C2/C(=O)C(=O)NC2c2ccc3c(c2)OCO3)cc1 (configuration not stated),1.1% (inactive)
5,COc1ccc(C2/C(=C(\O)c3ccc(C)cc3)C(=O)C(=O)N2CCN2CCOCC2)c(OC)c1 (configuration not stated),-7% (inactive)
6,C=CCN1C(=O)C2C(c3ccccc3)C=CC(c3ccccc3)C2C1=O (configuration not stated),-6.2% (inactive)
7,COc1ccc(C2C(C(=O)c3cc4ccccc4o3)=C(O)C(=O)N2c2nccs2)cc1 (configuration not stated),1% (inactive)
8,O=C(C1=C(O)C(=O)N(CCN2CCOCC2)C1c1cccnc1)c1cccs1 (configuration not stated),-0.7% (inactive)
9,CCCN(C(=O)[C@H]1[C@@H]2C[C@@H]3[C@H]1C(=O)O[C@@H]3C2)c1ccccc1F,15.9% (inactive)
10,CCOc1ccccc1C(=O)N(Cc1ccc(Cl)cc1)Cc1ccco1,-14.6% (inactive)
11,CN(C)CCCN1C(=O)C(O)=C(C(=O)c2ccco2)C1c1ccccc1 (configuration not stated),9.4% (inactive)
12,CCCCCCc1cc2c(=O)c(-c3nc4ccccc4n3C)c(C(F)(F)F)oc2cc1O,3.9% (inactive)
13,O=C(O)CCN1C(=O)C(=O)/C(=C(/O)c2ccccc2)C1c1ccccc1[N+](=O)[O-] (configuration not stated),1.1% (inactive)
14,COc1ccc(Br)cc1CNC(=O)Cn1ncc2ccccc21,-17.2% (inactive)
15,COc1cccc(C2C(C(=O)c3cc4ccccc4o3)=C(O)C(=O)N2CCN2CCOCC2)c1 (configuration not stated),2.7% (inactive)
16,O=C(Oc1ccc2c(=O)c(Oc3ccccc3Br)c(C(F)(F)F)oc2c1)c1cccs1,-1.4% (inactive)
17,CCOC(=O)c1oc2cc(OCc3ccc(F)cc3)ccc2c(=O)c1-c1ccccc1OC,1.2% (inactive)
18,CC(O)CN1C(=O)C(=O)/C(=C(\O)c2ccccc2)C1c1cccnc1 (configuration not stated),1.7% (inactive)
19,Cc1ccc(/C(O)=C2\C(=O)C(=O)N(c3nnc(C)s3)C2c2ccc(Cl)cc2)cc1 (configuration not stated),-9.8% (inactive)
20,CN1CCC2(CC1)N=C(c1ccccc1)C(=S)N2C(=O)c1ccc(Cl)cc1,-2% (inactive)
21,CCCCn1c(=O)c2oc3ccccc3c2n(Cc2ccccc2F)c1=O,-2.7% (inactive)
22,O=C1C(=O)N(c2ccccn2)C(c2cccnc2)/C1=C(/O)c1ccccc1 (configuration not stated),4.3% (inactive)

row,Structure (SMILES),inhibition
1,CN1C(=O)C2(/C(=C(/O)c3ccccc3)C(=O)C(=O)N2CC2CCCO2)c2ccccc21 (configuration not stated),-3.7% (inactive)
2,COCCCN1C(=O)C(=O)/C(=C(/O)c2ccccc2)C1c1ccc(Br)cc1 (configuration not stated),3.8% (inactive)
3,CCOC(=O)C1NN=C(C(=O)c2ccc(OC)cc2)C1c1ccccc1 (configuration not stated),3.5% (inactive)
4,O=C(C1=C(O)C(=O)N(CCN2CCOCC2)C1c1cccs1)c1ccco1 (configuration not stated),-2% (inactive)
5,COC(=O)c1c(NC(=O)c2ccc(Cl)c(Cl)c2)sc2c1CCCC2,-2.7% (inactive)
6,COc1ccc(-c2c(C)[nH]n3c(=O)c4c(nc23)CCCC4)cc1,-4.2% (inactive)
7,CCOc1ccc(N(C)C(=O)[C@H]2[C@@H]3C[C@@H]4[C@H]2C(=O)O[C@@H]4C3)cc1,19.5% (inactive)
8,O=C1C(=O)N(CCN2CCOCC2)C(c2ccncc2)/C1=C(\O)c1ccccc1 (configuration not stated),0.7% (inactive)
9,Cc1nnc(N2C(=O)C(O)=C(C(=O)c3ccco3)C2c2ccc(Cl)cc2)s1 (configuration not stated),0.1% (inactive)
10,COc1ccccc1C(=O)NC(C)c1nc2ccccc2n1Cc1ccccc1C (configuration not stated),-0.5% (inactive)
11,Cc1ccc(Oc2c(C(F)(F)F)oc3c(CN4CCC(C)CC4)c(O)ccc3c2=O)cc1,-2.8% (inactive)
12,O=C1C(=O)N(Cc2cccnc2)C(c2cccc(Br)c2)/C1=C(\O)c1ccccc1 (configuration not stated),4.9% (inactive)
13,CC(C)OC(=O)c1c(NC(=O)C2CCCCC2)sc2c1CCCC2,-2.7% (inactive)
14,O=C(c1ccccc1F)N1c2ncnn2C2(CCCCC2)[C@@H]2CCCC[C@@H]21,2.4% (inactive)
15,CC(C)n1c(=O)c2oc3ccccc3c2n(Cc2ccccc2F)c1=O,11.7% (inactive)
16,COC(=O)c1c[nH]n2c(=O)c3c(nc12)C(=O)N(Cc1ccccc1)C3,-4.5% (inactive)
17,COc1ccc(C2C(C(=O)N3CCCC(C)C3)c3ccccc3C(=O)N2C)cc1 (configuration not stated),2.3% (inactive)
18,Cc1ccc(C)c(-c2n[nH]n3c2nc(=O)c2ccccc23)c1,-23.5% (inactive)
19,Cc1cc(C)nc(/N=C(/NC(=O)c2ccccc2)Nc2cccc(Cl)c2)n1,-4.7% (inactive)
20,CCc1cc2c(=O)c(-c3ccc4c(c3)OCO4)c(C(F)(F)F)oc2c(CN(C)C)c1O,-3% (inactive)
21,CCC(=O)N1c2ccccc2CC1C(=O)N1CCN(CC)CC1 (configuration not stated),5.1% (inactive)
22,CCC(Sc1nc2ncccc2o1)C(=O)Nc1ccccc1OC (configuration not stated),-16.4% (inactive)

row,Structure (SMILES),inhibition
1,Cc1cccc(N2C(=O)CSC2c2ccc(Br)cc2)c1 (configuration not stated),-3.9% (inactive)
2,Cc1cc(C)n(Cc2c(C(=O)N3CCC(C)CC3)noc2C)n1,18.2% (inactive)
3,COc1ccc(C2/C(=C(/O)c3ccccc3)C(=O)C(=O)N2c2ccc(F)cc2)c(OC)c1 (configuration not stated),3.6% (inactive)
4,CCOC(=O)N1CCC(c2cc(=O)n3[nH]cc(C(=O)Nc4ccc(OCC)cc4)c3n2)CC1,-5.2% (inactive)
5,O=C(c1ccccc1Br)N(Cc1ccc(F)cc1)Cc1ccco1,-2% (inactive)
6,COc1ccccc1C1/C(=C(\O)c2ccccc2)C(=O)C(=O)N1c1ccc(C)c(Cl)c1 (configuration not stated),-1.5% (inactive)
7,COc1ccc(OC)c(C(=O)CC2(O)C(=O)N(C)c3ccccc32)c1 (configuration not stated),1.1% (inactive)
8,COc1ccc(Br)cc1CNC(=O)Cn1c(=O)oc2ccccc21,-20.3% (inactive)
9,COc1ccc(OC)c(C2/C(=C(\O)c3ccccc3)C(=O)C(=O)N2CCC(=O)O)c1 (configuration not stated),-4.7% (inactive)
10,COc1ccc(N2C(=O)CSC2c2ccc(C(C)C)cc2)cc1 (configuration not stated),4.8% (inactive)
11,COCCN1C(=O)C(=O)/C(=C(/O)c2ccccc2)C1c1ccc(C(C)C)cc1 (configuration not stated),3.7% (inactive)
12,CCOC(=O)C1=C(C)N(c2ccc(C)cc2)C(=O)/C1=C\c1ccccc1OC,-4.9% (inactive)
13,CCOC(=O)c1c(NC(=O)c2ccccc2)sc2c1CCC(C)C2 (configuration not stated),-3.5% (inactive)
14,CCOc1ccc(C2/C(=C(/O)c3ccccc3)C(=O)C(=O)N2c2ccc(C)c(Br)c2)cc1 (configuration not stated),1.2% (inactive)
15,Cc1ccc(N2C(=O)C(=O)/C(=C(\O)c3ccc(Cl)cc3)C2c2ccc(O)cc2)cc1Br (configuration not stated),-2.4% (inactive)
16,CC(C)c1ccc(C2/C(=C(\O)c3ccccc3)C(=O)C(=O)N2CCC(=O)O)cc1 (configuration not stated),7.3% (inactive)
17,COc1cc(C2C(C(=O)c3cc4ccccc4o3)=C(O)C(=O)N2CCN(C)C)ccc1O (configuration not stated),-0.3% (inactive)
18,Cc1ccc(F)cc1N1C(=O)CSC1c1ccc(Br)cc1 (configuration not stated),1.5% (inactive)
19,CCOC(=O)COc1ccc2c(=O)c(-c3ccccc3OC)c(C(F)(F)F)oc2c1,-6.1% (inactive)
20,COC(=O)c1c(NC(=O)c2cc(OC)c(OC)c(OC)c2)sc(C)c1C,-10.3% (inactive)
21,O=C(C(Cc1ccccc1)N1Cc2ccccc2C1=O)N1CCOCC1 (configuration not stated),-13.3% (inactive)
22,Cc1nnc(N2C(=O)C(=O)/C(=C(/O)c3ccccc3)C2c2ccc(Cl)cc2)s1 (configuration not stated),-5% (inactive)

row,Structure (SMILES),inhibition
1,Cc1cccc(C(CC(=O)O)NS(=O)(=O)c2ccc(C)cc2C)c1 (configuration not stated),-12.7% (inactive)
2,CCn1c2c(c(=O)n3ncc(C(=O)O)c13)CN(Cc1ccccc1)CC2,9.1% (inactive)
3,COc1cccc(NC(=O)C2CCC(=O)N2S(=O)(=O)c2ccccc2)c1 (configuration not stated),-2.9% (inactive)
4,COC(=O)c1c(NC(=O)c2cncc(Br)c2)sc2c1CCCC2,-1.3% (inactive)
5,COc1ccccc1-c1c(C)oc2c(CN3CCCCC3C)c(O)ccc2c1=O (configuration not stated),-3.9% (inactive)
6,CCc1ccc(Oc2c(C(F)(F)F)oc3c(CN4CCOCC4)c(O)ccc3c2=O)cc1,-5.8% (inactive)
7,CCOC(=O)c1c(CC(C)C)csc1NC(=O)c1ccccc1F,-1.5% (inactive)
8,O=C(c1ccc(Br)cc1)N(Cc1ccco1)Cc1ccccc1F,27.5% (inactive)
9,COc1ccc(C2C(C(=O)c3cc4ccccc4o3)=C(O)C(=O)N2CCN(C)C)cc1OC (configuration not stated),9.3% (inactive)
10,CCN1C(=O)C(O)(CC(=O)c2ccc3c(c2)OCO3)c2ccccc21 (configuration not stated),-4.3% (inactive)
11,Cc1ccc(C2/C(=C(\O)c3ccccc3)C(=O)C(=O)N2c2nnc(C)s2)cc1 (configuration not stated),-1.8% (inactive)
12,Cc1ccc(C)c(Cn2c(=O)cc(C)c3c(C)nn(-c4ccccc4)c32)c1,-16.2% (inactive)
13,CCCOc1ccc(C2C(C(=O)c3cc4ccccc4o3)=C(O)C(=O)N2CCN(C)C)cc1 (configuration not stated),-0.2% (inactive)
14,COC(=O)c1c(NC(=O)c2cccs2)sc(C)c1C,1.5% (inactive)
15,COC(=O)c1c(NC(=O)c2cccc(Br)c2)sc(C)c1C,3.3% (inactive)
16,Cc1ccc(C2/C(=C(\O)c3ccc(F)cc3)C(=O)C(=O)N2CCN2CCOCC2)o1 (configuration not stated),5.6% (inactive)
17,CCOC(=O)c1c(NC(=O)c2ccccc2OCC)sc2c1CCCC2,-11.3% (inactive)
18,COc1ccccc1C1SCCN1S(=O)(=O)c1ccc(F)cc1 (configuration not stated),11.3% (inactive)
19,Cc1ccc(OC(=O)c2ccc(N3C(=O)c4cccc(N)c4C3=O)cc2)cc1C,-3.5% (inactive)
20,Cc1sc(NC(=O)C2C3CCC(O3)C2C(=O)O)c(C(N)=O)c1-c1ccc(C(C)C)cc1 (configuration not stated),-4.5% (inactive)
21,O=C(CSc1nnc(-c2ccco2)o1)c1cccc2ccccc12,-5.2% (inactive)
